Measurements taken from PubChem BioAssay (NCI).
Compounds without any hit were thinned out: in the full panel of roughly 83,000, 20% have a hit.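 Note: values are percent growth. 100 is the growth of untreated cells, values between 100 and 0 indicate rising inhibition; between -100 and 0 indicates cell death.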 Calls of active or inactive are those of the source. Rule for the calls: active = growth percent below 10; inactive = the rest.

What was measured:
Assay in all cases: NCI-60 one-dose screen, 48 h (100 = growth as untreated, 0 = no growth, -100 = all killed)
Settings in all cases: 10 µM unless noted
[1] = test system: T-47D breast
[2] = test system: BT-549 breast
[3] = test system: MDA-MB-435 melanoma
[4] = test system: SW-620 colon
[5] = test system: MCF7 breast
[6] = test system: HCT-116 colon
[7] = test system: HCC-2998 colon
[8] = test system: KM12 colon

Measured: growth

CCOC(=O)c1c(NC(=O)c2ccc(C(C)(C)C)cc2)sc2cc(OCCN3CCCCC3)ccc12
inactive: [1] 96.9% | [2] 93% | [3] 91.8% | [4] 22.2% | [5] 34.8% | [6] 21.7% | [7] 87% | [8] 51.1%

Clc1ccc(-c2csc(Nc3cccc(Nc4csc(-c5ccc(Cl)cc5)n4)c3)n2)cc1
inactive: [1] 26.8% | [2] 112% | [3] 88.6% | [4] 86.6% | [5] 60.7% | [6] 67.2% | [7] 89.3% | [8] 67.6%

C#C[C@]1(O)CC[C@H]2[C@@H]3CC=C4c5sc(Nc6cc(Cl)ccn6)nc5CC[C@]4(C)[C@H]3CC[C@@]21C
active: [3] -61.6% | [4] -1.44% | [5] -64% | [8] -0.602%
inactive: [1] 36.6% | [2] 20% | [6] 14.4% | [7] 39.8%

C#CCOc1ccc(C(Nc2ccc(Cl)cc2)c2nnnn2C2CCCCC2)cc1 (configuration not stated)
inactive: [1] 74.4% | [2] 85.7% | [3] 98% | [4] 94.2% | [5] 75.5% | [6] 61.4% | [7] 98.7% | [8] 95.9%

COc1cc(/C=N/n2cnc3oc(-c4ccccc4)cc3c2=N)cc(CN2CCCCC2)c1O
active: [1] -33.1% | [2] -55.4% | [3] -91.8% | [4] -70% | [5] -80.5% | [6] -89.1% | [7] -46.8% | [8] -72.6%

O=C(COc1ccc(/C=C2\SC(=O)NC2=O)cc1)Nc1ccc(C(=O)/C=C/c2cc3ccccc3nc2Cl)cc1
active: [5] -4.07% | [6] -57.2%
inactive: [1] 54.7% | [2] 67.7% | [3] 13.6% | [4] 88.7% | [7] 64.6% | [8] 59.5%

O=C1c2c(c3c4cc(Br)ccc4[nH]c3c3ccc4ccccc4c23)C(=O)N1CCN1CCNCC1
active: [4] -58.4% | [5] -73.7%
inactive: [1] 61.8% | [2] 87.6% | [3] 92.5% | [6] 11.2% | [7] 51.5% | [8] 88.6%

CCc1ccc(NC(=O)N[C@@H](Cc2cccc(F)c2)C(=O)N[C@@H]2C(=O)N3CCC[C@H]3C(=O)N3CCCC[C@H]3C(=O)N[C@@H](C)C(=O)N3C[C@H](C)C[C@H]3C(=O)O[C@H]2C)c(F)c1
active: [6] 3.62% | [7] 5.04%
inactive: [1] 29.6% | [2] 17.9% | [3] 19.2% | [4] 34.4% | [5] 15.2% | [8] 33.6%

Cc1cc(C(=O)Nc2ccc(SC#N)cc2)c(C)o1
inactive: [1] 84.1% | [2] 75.4% | [3] 103% | [4] 104% | [5] 88.1% | [6] 96.1% | [7] 107% | [8] 89%

COc1cc2cc(Oc3ccc(NC(=O)Nc4cccc(C(F)(F)F)c4)cc3)c(C)nc2cc1OCCN(C)C
inactive: [1] 91.8% | [2] 119% | [3] 96.6% | [4] 111% | [5] 69.2% | [6] 82.8% | [7] 105% | [8] 98.2%

COc1ccc(-c2ccnc3c(C#N)c(Nc4ccccc4)nn23)cc1OC
inactive: [1] 80.5% | [2] 86.1% | [3] 103% | [4] 90% | [5] 90.2% | [6] 87.5% | [7] 99.1% | [8] 96.6%

O=C1Nc2ccc(Cl)cc2/C1=C/c1ccc(OCc2ccc(F)cc2)cc1
inactive: [1] 102% | [2] 107% | [3] 93% | [4] 102% | [5] 84.6% | [6] 88.5% | [7] 102% | [8] 98.8%

CCN(CC)CCN1C(=O)c2c(c3c4cccnc4[nH]c3c3ccc4ccccc4c23)C1=O
inactive: [1] 66% | [2] 85.8% | [3] 87.6% | [4] 53.4% | [5] 17.4% | [6] 63.1% | [7] 77.8% | [8] 81.8%

C=C(C)[C@@H]1CC[C@]2(C(=O)ON)CC[C@]3(C)[C@H](CC[C@@H]4[C@@]5(C)C/C(=C/c6ccc(Br)cc6)C(=O)C(C)(C)[C@@H]5CC[C@]43C)[C@@H]12
inactive: [1] 49.4% | [2] 96.9% | [3] 81.1% | [4] 81.7% | [5] 44.9% | [6] 48.6% | [7] 82.9% | [8] 69.9%

O=C(/C=C/c1cccc(O)c1)c1ccc(O)cc1
inactive: [1] 62.6% | [2] 86.5% | [3] 65.5% | [4] 49.2% | [5] 37.3% | [6] 33.8% | [7] 110% | [8] 33.4%

COc1ccc(C(=O)c2c(N)c(C#N)cn2-c2cccc(OC)c2)cc1
inactive: [1] 16% | [2] 41.9% | [5] 17.5% | [6] 16.8% | [7] 56.1% | [8] 23.7%
active: [3] -37.3% | [4] 9.11%

C=CCn1c(SCC(=O)Nc2cccc(C(=O)/C=C/c3ccccc3)c2)nc2ccccc2c1=O
inactive: [1] 78.4% | [2] 107% | [3] 82.9% | [4] 12.2% | [5] 18.3% | [7] 96% | [8] 57.5%
active: [6] -3.91%

COc1ccc(/C=N\NC(=O)c2ccc3nc(-c4ccc(Br)cc4)[nH]c3c2)cc1
inactive: [1] 55.8% | [2] 65.8% | [3] 35.5% | [4] 23.5% | [5] 15.8% | [6] 12.5% | [7] 59.4% | [8] 25.9%

COc1cc(/C=N/Nc2ccnc3cc(Cl)ccc23)cc(OC)c1O
inactive: [2] 103%
active: [1] -56.5% | [3] -85.9% | [4] -30.4% | [5] -72.3% | [6] -68.7% | [7] -81.9% | [8] -53.8%

O=c1[nH]c(CCl)nc2c1cnn2-c1ccccc1
inactive: [1] 95.2% | [2] 94.1% | [3] 104% | [4] 102% | [5] 79.5% | [6] 94.9% | [7] 105% | [8] 101%

C=C(C)[C@@H]1CC[C@]2(COS(C)(=O)=O)CC[C@]3(C)[C@H](CC[C@@H]4[C@@]5(C)CCCNC(C)(C)[C@@H]5CC[C@]43C)[C@@H]12
inactive: [1] 77.5% | [2] 93.9% | [3] 44.9% | [6] 15.6% | [7] 16.4% | [8] 26.2%
active: [4] 4.87% | [5] 3.49%

C#C[C@]1(O)CC[C@H]2[C@@H]3CC=C4c5sc(Nc6nc(C)cc(OC)n6)nc5CC[C@]4(C)[C@H]3CC[C@@]21C
active: [5] 8.47%
inactive: [1] 59% | [2] 48% | [3] 34.7% | [4] 23.6% | [6] 42.7% | [7] 80.9% | [8] 46.1%

Cn1cc2c(c1)-c1c(sc3nc(-c4ccc(NC(=O)Nc5cc(C(C)(C)C)on5)cc4)cn13)CC2
inactive: [1] 30.2% | [2] 71.3% | [3] 51.9% | [4] 73% | [5] 15.6% | [6] 39% | [7] 63.1% | [8] 21.7%

O=C1c2c(c3c4cccnc4[nH]c3c3ccc4ccccc4c23)C(=O)N1CCN1CCCCC1
inactive: [1] 46.4% | [2] 84.4% | [3] 69% | [4] 41.3% | [5] 14.5% | [6] 36.9% | [7] 70% | [8] 99.6%

COc1cc2oc(-c3cccc(NC(=O)c4cc(NC(=O)[C@H](C)NC(=O)OC(C)(C)C)ccc4C)c3)cc(=O)c2c(OC)c1OC
inactive: [1] 28.2% | [2] 84.9% | [3] 90% | [4] 92.9% | [5] 67% | [6] 58% | [7] 78.6% | [8] 71.1%

O=C(Nc1ccccc1)Nc1nc2ccc([N+](=O)[O-])cc2s1
active: [1] -14.3% | [2] -11.8% | [3] 2.4% | [5] 2.9% | [6] 4.52% | [8] 3.66%
inactive: [4] 11.5% | [7] 10.8%

COc1ccc2c(C3=C(c4cn(C)c5ccccc45)C(=O)NC3=O)coc2c1
inactive: [1] 44% | [2] 82.6% | [4] 39% | [5] 24.3% | [6] 15.8% | [7] 28.2% | [8] 32.1%
active: [3] 6.58%

CC(=O)NC(C)(C)C(=O)N[C@@H](C)C(=O)NC(C)(C)C(=O)N[C@@H](C)C(=O)NC(C)(C)C(=O)N[C@@H](C)C(=O)N[C@@H](CCC(N)=O)C(=O)NC(C)(C)C(=O)N[C@H](C(=O)NC(C)(C)C(=O)NCC(=O)N[C@@H](CC(C)C)C(=O)NC(C)(C)C(=O)N1CCC[C@H]1C(=O)N[C@H](C(=O)NC(C)(C)C(=O)NC(C)(C)C(=O)N[C@@H](CCC(N)=O)C(=O)N[C@@H](CCC(N)=O)C(=O)N[C@H](CO)CC1CCCCC1)C(C)C)C(C)C
active: [2] -4.41% [5 µM] | [3] 9.46% [5 µM]
inactive: [1] 25% [5 µM] | [4] 37.1% [5 µM] | [5] 17.2% [5 µM] | [6] 49.3% [5 µM] | [7] 49.9% [5 µM] | [8] 63.3% [5 µM]

CCOC(=O)C1=C(C)Nc2nnc(Nc3ccccc3)n2C1c1ccccc1 (configuration not stated)
active: [6] 7.91%
inactive: [1] 58.2% | [2] 84% | [3] 86.8% | [4] 35.2% | [5] 55.7% | [7] 105% | [8] 94.7%
